# Out of some 5,500 compounds screened, about 2,000 (36%) were called active. Not shown: some 18% with an inconclusive outcome. Some of the results follow. Unmarked numbers belong to inactive results. Rule as the data show it: active = normalized growth mostly below about 0.91 (no sharp cut-off); inconclusive = no clear call, values can overlap the other calls; inactive = mostly above about 0.92.
# Assay: chemical genetic growth profiling, strain panel (AID 1159580);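 also: tested at 20 µM; growth read once vehicle control cultures reached saturation at 30 °C; 1 = growth at the plate median or of vehicle wells; lower values mean less growth of the strain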
# Conditions: growth OD
smiles,measurement,setting,value
O=C1CC(c2ccc(O)cc2)Oc2ccccc21 (stereo unspecified),normalized growth,"S. cerevisiae deletion strains, locus YAL013W, strain DEP1, hits give low values",0.894 (active)
same,normalized growth,"S. cerevisiae deletion strains, locus YBR021W, strain FUR4, hits give low values",0.896
same,normalized growth,"S. cerevisiae deletion strains, locus YBR229C, strain ROT2, hits give low values",0.918
same,normalized growth,"S. cerevisiae deletion strains, locus YCL029C, strain bik1, hits give low values",0.858 (active)
same,normalized growth,"S. cerevisiae deletion strains, locus YDL035C, strain GPR1, hits give low values",0.844 (active)
same,normalized growth,"S. cerevisiae deletion strains, locus YDL074C, strain BRE1, hits give low values",0.632 (active)
same,normalized growth,"S. cerevisiae deletion strains, locus YDL101C, strain DUN1, hits give low values",0.862 (active)
same,normalized growth,"S. cerevisiae deletion strains, locus YDL134C, strain PPH21, hits give low values",0.798 (active)
same,normalized growth,"S. cerevisiae deletion strains, locus YDL185W, strain tfp1, hits give low values",0.907
same,normalized growth,"S. cerevisiae deletion strains, locus YDL192W, strain arf1, hits give low values",0.818 (active)
same,normalized growth,"S. cerevisiae deletion strains, locus YDR101C, strain arx1, hits give low values",0.865 (active)
same,normalized growth,"S. cerevisiae deletion strains, locus YDR150W, strain NUM1, hits give low values",0.919
same,normalized growth,"S. cerevisiae deletion strains, locus YDR162C, strain NBP2, hits give low values",0.489 (active)
same,normalized growth,"S. cerevisiae deletion strains, locus YDR318W, strain mcm21, hits give low values",0.746 (active)
same,normalized growth,"S. cerevisiae deletion strains, locus YDR388W, hits give low values",0.897 (active)
same,normalized growth,"S. cerevisiae deletion strains, locus YDR502C, strain sam2, hits give low values",0.815 (active)
same,normalized growth,"S. cerevisiae deletion strains, locus YEL061C, strain CIN8, hits give low values",0.879 (active)
same,normalized growth,"S. cerevisiae deletion strains, locus YER110C, hits give low values",0.855 (active)
same,normalized growth,"S. cerevisiae deletion strains, locus YER155C, strain BEM2, hits give low values",0.769 (active)
same,normalized growth,"S. cerevisiae deletion strains, locus YER167W, strain BCK2, hits give low values",0.687 (active)
same,normalized growth,"S. cerevisiae deletion strains, locus YGL078C, strain dbp3, hits give low values",0.944
same,normalized growth,"S. cerevisiae deletion strains, locus YGL086W, strain mad1, hits give low values",0.848 (active)
same,normalized growth,"S. cerevisiae deletion strains, locus YGL248W, strain PDE1, hits give low values",0.795 (active)
same,normalized growth,"S. cerevisiae deletion strains, locus YGR078C, strain PAC10, hits give low values",0.694 (active)
same,normalized growth,"S. cerevisiae deletion strains, locus YGR135W, strain pre9, hits give low values",0.787 (active)
same,normalized growth,"S. cerevisiae deletion strains, locus YGR229C, strain SMI1, hits give low values",0.538 (active)
same,normalized growth,"S. cerevisiae deletion strains, locus YGR252W, strain gcn5, hits give low values",0.718 (active)
same,normalized growth,"S. cerevisiae deletion strains, locus YHR030C, strain SLT2, hits give low values",0.704 (active)
same,normalized growth,"S. cerevisiae deletion strains, locus YHR079C, strain IRE1 (second series), hits give low values",0.8 (active)
same,normalized growth,"S. cerevisiae deletion strains, locus YHR094C, strain hxt1, hits give low values",0.917 (active)
same,normalized growth,"S. cerevisiae deletion strains, locus YHR129C, strain ARP1, hits give low values",0.795 (active)
same,normalized growth,"S. cerevisiae deletion strains, locus YHR200W, strain rpn10, hits give low values",0.924
same,normalized growth,"S. cerevisiae deletion strains, locus YIL066C, strain RNR3, hits give low values",0.851 (active)
same,normalized growth,"S. cerevisiae deletion strains, locus YIL073C, strain SPO22, hits give low values",0.786
same,normalized growth,"S. cerevisiae deletion strains, locus YIL125W, strain kgd1, hits give low values",0.94
same,normalized growth,"S. cerevisiae deletion strains, locus YIR030C, strain dcg1, hits give low values",0.86 (active)
same,normalized growth,"S. cerevisiae deletion strains, locus YJL095W, strain BCK1, hits give low values",0.386 (active)
same,normalized growth,"S. cerevisiae deletion strains, locus YJL134W, strain LCB3, hits give low values",0.919 (active)
same,normalized growth,"S. cerevisiae deletion strains, locus YJL168C, strain set2, hits give low values",0.926 (active)
same,normalized growth,"S. cerevisiae deletion strains, locus YJL187C, strain SWE1 (second series), hits give low values",0.817 (active)
same,normalized growth,"S. cerevisiae deletion strains, locus YJR043C, strain POL32, hits give low values",0.76 (active)
same,normalized growth,"S. cerevisiae deletion strains, locus YJR075W, strain HOC1, hits give low values",0.755 (active)
same,normalized growth,"S. cerevisiae deletion strains, locus YKL009W, strain mrt4, hits give low values",0.976
same,normalized growth,"S. cerevisiae deletion strains, locus YKL068W, hits give low values",0.924 (active)
same,normalized growth,"S. cerevisiae deletion strains, locus YKL085W, strain MDH1 (second series), hits give low values",0.923 (active)
same,normalized growth,"S. cerevisiae deletion strains, locus YKL085W, strain MDH1, hits give low values",0.923 (active)
same,normalized growth,"S. cerevisiae deletion strains, locus YKL190W, strain CNB1, hits give low values",0.874 (active)
same,normalized growth,"S. cerevisiae deletion strains, locus YKR001C, strain vps1, hits give low values",0.598 (active)
same,normalized growth,"S. cerevisiae deletion strains, locus YLR039C, strain RIC1, hits give low values",0.479 (active)
same,normalized growth,"S. cerevisiae deletion strains, locus YLR058C, strain SHM2, hits give low values",0.829 (active)
same,normalized growth,"S. cerevisiae deletion strains, locus YLR102C, strain apc9, hits give low values",0.928
same,normalized growth,"S. cerevisiae deletion strains, locus YLR262C, strain YPT6, hits give low values",0.498 (active)
same,normalized growth,"S. cerevisiae deletion strains, locus YLR268W, strain sec22, hits give low values",0.784 (active)
same,normalized growth,"S. cerevisiae deletion strains, locus YLR330W, strain CHS5, hits give low values",0.82 (active)
same,normalized growth,"S. cerevisiae deletion strains, locus YLR342W, strain FKS1 (second series), hits give low values",0.563 (active)
same,normalized growth,"S. cerevisiae deletion strains, locus YLR371W, strain rom2, hits give low values",0.927
same,normalized growth,"S. cerevisiae deletion strains, locus YLR418C, strain cdc73, hits give low values",0.471 (active)
same,normalized growth,"S. cerevisiae deletion strains, locus YML016C, strain PPZ1, hits give low values",0.905 (active)
same,normalized growth,"S. cerevisiae deletion strains, locus YML032C, strain rad52, hits give low values",0.696 (active)
same,normalized growth,"S. cerevisiae deletion strains, locus YML124C, strain tub3, hits give low values",0.918 (active)
same,normalized growth,"S. cerevisiae deletion strains, locus YMR078C, strain ctf18, hits give low values",0.808 (active)
same,normalized growth,"S. cerevisiae deletion strains, locus YMR223W, strain ubp8, hits give low values",0.807 (active)
same,normalized growth,"S. cerevisiae deletion strains, locus YMR263W, strain SAP30, hits give low values",0.823 (active)
same,normalized growth,"S. cerevisiae deletion strains, locus YMR307W, strain GAS1, hits give low values",0.56 (active)
same,normalized growth,"S. cerevisiae deletion strains, locus YNL067W, strain RPL9B, hits give low values",0.81 (active)
same,normalized growth,"S. cerevisiae deletion strains, locus YNL128W, strain TEP1, hits give low values",0.923
same,normalized growth,"S. cerevisiae deletion strains, locus YNL153C, strain GIM3, hits give low values",0.837 (active)
same,normalized growth,"S. cerevisiae deletion strains, locus YNL233W, strain BNI4, hits give low values",0.73 (active)
same,normalized growth,"S. cerevisiae deletion strains, locus YNL250W, strain rad50, hits give low values",0.876 (active)
same,normalized growth,"S. cerevisiae deletion strains, locus YNL271C, strain bni1, hits give low values",0.915 (active)
same,normalized growth,"S. cerevisiae deletion strains, locus YNL298W, strain CLA4, hits give low values",0.903 (active)
same,normalized growth,"S. cerevisiae deletion strains, locus YNL307C, strain MCK1, hits give low values",0.176 (active)
same,normalized growth,"S. cerevisiae deletion strains, locus YNL322C, strain KRE1, hits give low values",0.9 (active)
same,normalized growth,"S. cerevisiae deletion strains, locus YNR052C, strain pop2, hits give low values",0.92
same,normalized growth,"S. cerevisiae deletion strains, locus YOL006C, strain TOP1, hits give low values",0.462 (active)
same,normalized growth,"S. cerevisiae deletion strains, locus YOL012C, strain htz1",0.38
same,normalized growth,"S. cerevisiae deletion strains, locus YOL147C, strain pex11, hits give low values",0.662 (active)
same,normalized growth,"S. cerevisiae deletion strains, locus YOR061W, strain CKA2, hits give low values",0.931
same,normalized growth,"S. cerevisiae deletion strains, locus YOR069W, strain VPS5, hits give low values",0.946
same,normalized growth,"S. cerevisiae deletion strains, locus YOR136W, strain idh2, hits give low values",0.92 (active)
same,normalized growth,"S. cerevisiae deletion strains, locus YOR144C, strain elg1, hits give low values",0.911 (active)
same,normalized growth,"S. cerevisiae deletion strains, locus YOR184W, strain ser1, hits give low values",0.465 (active)
same,normalized growth,"S. cerevisiae deletion strains, locus YOR316C, strain cot1, hits give low values",0.916 (active)
same,normalized growth,"S. cerevisiae deletion strains, locus YPL055C, strain LGE1, hits give low values",0.712 (active)
same,normalized growth,"S. cerevisiae deletion strains, locus YPL241C, strain CIN2, hits give low values",0.935
same,normalized growth,"S. cerevisiae deletion strains, locus YPR119W, strain clb2, hits give low values",0.89 (active)
same,normalized growth,"S. cerevisiae deletion strains, locus YPR141C, strain kar3, hits give low values",0.923
same,normalized growth,"S. cerevisiae deletion strains, locus YPR163C, strain tif3, hits give low values",0.451 (active)
same,normalized growth,"S. cerevisiae deletion strains, locus YPR167C, strain met16, hits give low values",0.93
same,normalized growth,"S. cerevisiae deletion strains, strain wtn01, hits give low values",0.807 (active)
same,normalized growth,"S. cerevisiae strains, strain wild type, hits give low values",0.838 (active)

# Reference: PubChem BioAssay AID1159580 (chemical genetic matrix, 2015)
